# Data reported in PMC7862700, “An all-to-all approach to the identification of sequence-specific readers for epigenetic DNA modifications on cytosine”.
# Columns and labels:
# Experiment in all cases: DAPPL (digital affinity profiling via proximity ligation, sequencing); 10 mM Tris-HCl pH 7.5, 50 mM NaCl, 1 mM DTT, 4% glycerol, room temperature, 30 min; GST-TFs on glutathione beads, 16-mer random dsDNA library, 0.1% formaldehyde crosslink after washing; high values mean tight binding
# [1] = biological target: T1, FLI1 (Homo sapiens, UniProt Q01543 1-452); conditions: protein: recombinant; tags: N-terminal GST; dsDNA, one strand shown
# T1 sequence: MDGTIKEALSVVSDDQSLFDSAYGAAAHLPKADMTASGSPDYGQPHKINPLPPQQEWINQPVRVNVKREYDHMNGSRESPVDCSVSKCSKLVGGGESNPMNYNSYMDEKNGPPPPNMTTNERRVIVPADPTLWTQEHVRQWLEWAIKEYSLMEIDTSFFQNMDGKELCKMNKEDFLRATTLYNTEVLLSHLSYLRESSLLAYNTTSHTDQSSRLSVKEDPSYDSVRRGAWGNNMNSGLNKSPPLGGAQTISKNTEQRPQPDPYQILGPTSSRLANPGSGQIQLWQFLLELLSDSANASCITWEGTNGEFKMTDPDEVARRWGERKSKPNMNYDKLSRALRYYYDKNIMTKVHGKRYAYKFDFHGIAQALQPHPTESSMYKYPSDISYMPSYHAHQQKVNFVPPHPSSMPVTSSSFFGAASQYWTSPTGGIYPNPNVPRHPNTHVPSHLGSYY
# Method in brief: (§1)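 Human transcription factors fused to GST were expressed in yeast, captured on glutathione beads, given DNA barcodes and pooled with a GST-only negative control. Pools were incubated with 200 nmole of a 16-mer random double-stranded DNA library in Tris/NaCl/DTT/glycerol buffer at room temperature for 30 min. They were then washed, crosslinked with 0.1% formaldehyde, proximity-ligated (BsaI/T4 ligase, 1 h, 37 °C), PCR-amplified and sequenced on an Illumina NextSeq500. Binding signal is each 6-mer's read frequency for a factor divided by its frequency for the GST control.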
# [2] = biological target: T2, ELK1 (Homo sapiens, UniProt P19419 1-428); conditions: protein: recombinant; tags: N-terminal GST; dsDNA, one strand shown
# T2 sequence: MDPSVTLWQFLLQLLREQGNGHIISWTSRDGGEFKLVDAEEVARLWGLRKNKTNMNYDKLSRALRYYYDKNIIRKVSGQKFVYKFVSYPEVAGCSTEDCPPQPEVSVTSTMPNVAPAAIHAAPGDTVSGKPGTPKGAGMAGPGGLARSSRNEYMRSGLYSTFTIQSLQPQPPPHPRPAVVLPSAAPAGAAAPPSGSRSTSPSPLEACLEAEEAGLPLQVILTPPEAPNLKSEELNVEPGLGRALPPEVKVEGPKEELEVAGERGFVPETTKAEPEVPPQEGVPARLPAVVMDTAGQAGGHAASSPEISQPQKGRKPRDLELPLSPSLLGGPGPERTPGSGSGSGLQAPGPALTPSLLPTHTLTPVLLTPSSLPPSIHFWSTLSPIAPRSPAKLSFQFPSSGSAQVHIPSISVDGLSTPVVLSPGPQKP
# Method in brief: as §1
# [3] = biological target: T3, GABPA (Homo sapiens, UniProt Q06546 1-454); conditions: protein: recombinant; tags: N-terminal GST; dsDNA, one strand shown
# T3 sequence: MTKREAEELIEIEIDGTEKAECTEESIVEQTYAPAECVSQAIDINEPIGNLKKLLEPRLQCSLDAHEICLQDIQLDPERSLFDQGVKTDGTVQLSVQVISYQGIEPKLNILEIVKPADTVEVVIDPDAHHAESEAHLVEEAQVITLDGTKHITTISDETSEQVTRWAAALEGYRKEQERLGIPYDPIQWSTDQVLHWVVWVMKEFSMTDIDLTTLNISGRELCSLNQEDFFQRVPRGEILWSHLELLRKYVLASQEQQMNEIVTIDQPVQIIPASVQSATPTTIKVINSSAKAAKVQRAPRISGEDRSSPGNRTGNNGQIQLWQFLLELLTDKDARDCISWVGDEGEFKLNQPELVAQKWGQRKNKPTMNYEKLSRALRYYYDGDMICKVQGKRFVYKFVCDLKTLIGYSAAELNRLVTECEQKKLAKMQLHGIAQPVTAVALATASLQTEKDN
# Method in brief: as §1
# [4] = biological target: T4, ERG (Homo sapiens, UniProt P11308 1-479); conditions: protein: recombinant; tags: N-terminal GST; dsDNA, one strand shown
# T4 sequence: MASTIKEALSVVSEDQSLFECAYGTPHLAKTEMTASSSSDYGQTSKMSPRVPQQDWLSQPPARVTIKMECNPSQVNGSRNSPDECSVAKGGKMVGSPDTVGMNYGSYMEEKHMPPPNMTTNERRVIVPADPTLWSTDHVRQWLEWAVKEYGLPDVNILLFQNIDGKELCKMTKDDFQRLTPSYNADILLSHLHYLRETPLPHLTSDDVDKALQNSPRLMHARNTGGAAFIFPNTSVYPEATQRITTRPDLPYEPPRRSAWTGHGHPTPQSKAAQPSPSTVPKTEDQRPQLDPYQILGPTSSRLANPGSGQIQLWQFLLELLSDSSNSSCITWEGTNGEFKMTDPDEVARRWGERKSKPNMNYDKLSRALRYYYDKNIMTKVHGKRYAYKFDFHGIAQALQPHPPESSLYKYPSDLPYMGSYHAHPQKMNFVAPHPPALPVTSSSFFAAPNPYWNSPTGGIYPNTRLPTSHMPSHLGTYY
# Method in brief: as §1
# [5] = biological target: ELF1 (Homo sapiens, UniProt P32519 1-619); conditions: protein: recombinant; tags: N-terminal GST; dsDNA, one strand shown
# Method in brief: as §1
# [6] = biological target: T5, EHF (Homo sapiens, UniProt Q9NZC4 1-300); conditions: protein: recombinant; tags: N-terminal GST; dsDNA, one strand shown
# T5 sequence: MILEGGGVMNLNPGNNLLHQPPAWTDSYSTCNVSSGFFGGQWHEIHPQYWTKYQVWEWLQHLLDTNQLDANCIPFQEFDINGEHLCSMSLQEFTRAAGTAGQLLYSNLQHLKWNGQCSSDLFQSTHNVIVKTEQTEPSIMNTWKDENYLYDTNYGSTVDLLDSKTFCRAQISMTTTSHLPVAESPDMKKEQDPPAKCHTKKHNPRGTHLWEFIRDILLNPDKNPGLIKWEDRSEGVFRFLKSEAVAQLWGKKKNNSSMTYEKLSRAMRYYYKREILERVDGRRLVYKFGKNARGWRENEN
# Method in brief: as §1
# [7] = biological target: SPI1 (Homo sapiens, UniProt P17947 1-270); conditions: protein: recombinant; tags: N-terminal GST; dsDNA, one strand shown
# Method in brief: as §1
# [8] = biological target: SPIB (Homo sapiens, UniProt Q01892 1-262); conditions: protein: recombinant; tags: N-terminal GST; dsDNA, one strand shown
# Method in brief: as §1
# [9] = biological target: T6, ELK3 (Homo sapiens, UniProt P41970 1-407); conditions: protein: recombinant; tags: N-terminal GST; dsDNA, one strand shown
# T6 sequence: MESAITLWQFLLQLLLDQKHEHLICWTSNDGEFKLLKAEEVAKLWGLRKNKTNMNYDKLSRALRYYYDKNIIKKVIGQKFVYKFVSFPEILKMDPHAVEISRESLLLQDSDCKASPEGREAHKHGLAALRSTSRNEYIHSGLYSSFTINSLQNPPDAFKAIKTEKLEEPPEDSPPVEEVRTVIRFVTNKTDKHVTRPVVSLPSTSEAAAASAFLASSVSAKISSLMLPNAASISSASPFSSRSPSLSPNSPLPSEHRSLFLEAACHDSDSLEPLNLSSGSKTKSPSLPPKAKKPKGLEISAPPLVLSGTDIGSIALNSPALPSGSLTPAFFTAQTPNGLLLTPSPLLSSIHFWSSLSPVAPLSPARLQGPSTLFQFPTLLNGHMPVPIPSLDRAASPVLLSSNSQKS
# Method in brief: as §1
# [10] = biological target: T7, FEV (Homo sapiens, UniProt Q99581 1-238); conditions: protein: recombinant; tags: N-terminal GST; dsDNA, one strand shown
# T7 sequence: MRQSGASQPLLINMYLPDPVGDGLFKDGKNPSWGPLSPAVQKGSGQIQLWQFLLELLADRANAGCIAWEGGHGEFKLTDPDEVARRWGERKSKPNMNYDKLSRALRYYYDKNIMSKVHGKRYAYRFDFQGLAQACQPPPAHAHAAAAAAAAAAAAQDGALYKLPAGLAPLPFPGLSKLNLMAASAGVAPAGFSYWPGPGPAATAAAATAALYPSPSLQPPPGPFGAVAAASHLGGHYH
# Method in brief: as §1
# [11] = biological target: ETV5 (Homo sapiens, UniProt P41161 1-510); conditions: protein: recombinant; tags: N-terminal GST; dsDNA, one strand shown
# Method in brief: as §1
# [12] = biological target: HSF1 (Homo sapiens, UniProt Q00613 1-529); conditions: protein: recombinant; tags: N-terminal GST; chain copies: 3; dsDNA, one strand shown
# Method in brief: as §1
# [13] = biological target: T8, SPIC (Homo sapiens, UniProt Q8N5J4 1-248); conditions: protein: recombinant; tags: N-terminal GST; dsDNA, one strand shown
# T8 sequence: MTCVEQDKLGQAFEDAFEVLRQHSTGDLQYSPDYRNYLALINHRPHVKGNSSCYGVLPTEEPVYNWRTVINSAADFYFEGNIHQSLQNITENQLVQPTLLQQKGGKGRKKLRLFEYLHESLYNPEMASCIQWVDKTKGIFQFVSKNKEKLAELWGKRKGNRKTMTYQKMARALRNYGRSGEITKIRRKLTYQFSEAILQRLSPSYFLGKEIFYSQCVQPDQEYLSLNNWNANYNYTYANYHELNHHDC
# Method in brief: as §1
# [14] = biological target: ELF4 (Homo sapiens, UniProt Q99607 1-663); conditions: protein: recombinant; tags: N-terminal GST; dsDNA, one strand shown
# Method in brief: as §1
# [15] = biological target: T9, ELK4 (Homo sapiens, UniProt P28324-2 1-405); conditions: protein: recombinant; tags: N-terminal GST; dsDNA, one strand shown
# T9 sequence: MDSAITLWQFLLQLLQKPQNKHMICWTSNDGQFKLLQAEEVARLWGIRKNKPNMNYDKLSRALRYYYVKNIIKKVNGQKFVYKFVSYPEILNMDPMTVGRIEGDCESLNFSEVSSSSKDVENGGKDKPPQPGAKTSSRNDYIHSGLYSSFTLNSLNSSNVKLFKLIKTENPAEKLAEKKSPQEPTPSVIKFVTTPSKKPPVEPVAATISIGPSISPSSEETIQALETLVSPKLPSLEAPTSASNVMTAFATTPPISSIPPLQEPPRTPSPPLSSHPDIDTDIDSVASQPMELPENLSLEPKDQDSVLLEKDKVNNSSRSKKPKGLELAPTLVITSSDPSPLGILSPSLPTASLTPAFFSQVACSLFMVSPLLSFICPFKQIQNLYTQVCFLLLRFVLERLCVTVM
# Method in brief: as §1
# [16] = biological target: T10, ETV2 (Homo sapiens, UniProt O00321 1-342); conditions: protein: recombinant; tags: N-terminal GST; dsDNA, one strand shown
# T10 sequence: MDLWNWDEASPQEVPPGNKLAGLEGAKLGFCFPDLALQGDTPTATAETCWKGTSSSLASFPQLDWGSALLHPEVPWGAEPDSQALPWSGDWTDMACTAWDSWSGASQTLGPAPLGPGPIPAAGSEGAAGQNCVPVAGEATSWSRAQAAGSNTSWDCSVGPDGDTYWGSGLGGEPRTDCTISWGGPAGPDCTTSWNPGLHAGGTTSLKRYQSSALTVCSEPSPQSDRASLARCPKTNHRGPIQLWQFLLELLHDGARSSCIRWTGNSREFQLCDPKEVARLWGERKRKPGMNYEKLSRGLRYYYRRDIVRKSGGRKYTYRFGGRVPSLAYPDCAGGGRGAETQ
# Method in brief: as §1
# [17] = biological target: T11, ELF3 (Homo sapiens, UniProt P78545 1-371); conditions: protein: recombinant; tags: N-terminal GST; dsDNA, one strand shown
# T11 sequence: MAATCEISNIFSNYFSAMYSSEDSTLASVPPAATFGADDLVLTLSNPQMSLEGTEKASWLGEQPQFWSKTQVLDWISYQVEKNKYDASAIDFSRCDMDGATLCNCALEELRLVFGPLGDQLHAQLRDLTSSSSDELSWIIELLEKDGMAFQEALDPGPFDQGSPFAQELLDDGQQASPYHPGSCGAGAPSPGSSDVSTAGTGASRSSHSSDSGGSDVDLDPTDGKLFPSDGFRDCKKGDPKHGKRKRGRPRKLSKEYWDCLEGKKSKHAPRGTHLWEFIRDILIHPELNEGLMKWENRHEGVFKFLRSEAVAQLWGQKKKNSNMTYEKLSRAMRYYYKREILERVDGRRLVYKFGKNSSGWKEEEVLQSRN
# Method in brief: as §1
# [18] = biological target: CRX (Homo sapiens, UniProt O43186 1-299); conditions: protein: recombinant; tags: N-terminal GST; dsDNA, one strand shown
# Method in brief: as §1
# [19] = biological target: ETV1 (Homo sapiens, UniProt P50549 1-477); conditions: protein: recombinant; tags: N-terminal GST; dsDNA, one strand shown
# Method in brief: as §1
# Chain of ELF4 (Q99607 whole entry): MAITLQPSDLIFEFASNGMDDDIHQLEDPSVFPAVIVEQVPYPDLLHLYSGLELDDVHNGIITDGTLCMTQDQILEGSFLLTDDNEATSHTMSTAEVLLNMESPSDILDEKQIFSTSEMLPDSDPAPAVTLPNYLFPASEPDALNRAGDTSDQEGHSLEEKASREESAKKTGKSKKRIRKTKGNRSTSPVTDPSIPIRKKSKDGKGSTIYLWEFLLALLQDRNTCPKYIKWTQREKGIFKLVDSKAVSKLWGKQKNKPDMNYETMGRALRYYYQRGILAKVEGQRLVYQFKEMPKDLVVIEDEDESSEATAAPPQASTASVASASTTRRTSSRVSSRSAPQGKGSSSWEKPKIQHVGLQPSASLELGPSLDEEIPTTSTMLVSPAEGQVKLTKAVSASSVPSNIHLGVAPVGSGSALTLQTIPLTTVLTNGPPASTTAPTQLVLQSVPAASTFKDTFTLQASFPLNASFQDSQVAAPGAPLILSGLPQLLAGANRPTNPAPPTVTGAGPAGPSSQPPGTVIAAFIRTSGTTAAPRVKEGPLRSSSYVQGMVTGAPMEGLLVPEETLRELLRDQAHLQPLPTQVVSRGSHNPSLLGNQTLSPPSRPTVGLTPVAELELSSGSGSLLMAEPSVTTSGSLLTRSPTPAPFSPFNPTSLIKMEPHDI
# Chain of ETV1 (P50549 whole entry): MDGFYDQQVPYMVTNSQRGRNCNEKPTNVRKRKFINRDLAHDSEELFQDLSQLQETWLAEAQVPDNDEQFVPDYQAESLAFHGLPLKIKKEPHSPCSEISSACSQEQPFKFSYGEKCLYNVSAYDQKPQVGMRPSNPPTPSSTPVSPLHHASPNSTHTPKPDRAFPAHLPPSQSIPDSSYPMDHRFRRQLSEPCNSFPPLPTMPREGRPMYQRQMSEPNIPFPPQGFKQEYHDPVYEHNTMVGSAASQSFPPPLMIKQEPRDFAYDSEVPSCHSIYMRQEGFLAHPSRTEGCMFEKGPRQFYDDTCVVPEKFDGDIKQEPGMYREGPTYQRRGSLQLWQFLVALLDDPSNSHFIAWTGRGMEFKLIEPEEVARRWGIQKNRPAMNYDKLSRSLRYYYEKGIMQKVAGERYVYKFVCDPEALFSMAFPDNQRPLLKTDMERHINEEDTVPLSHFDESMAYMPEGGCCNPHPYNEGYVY
# Chain of SPIB (Q01892 whole entry): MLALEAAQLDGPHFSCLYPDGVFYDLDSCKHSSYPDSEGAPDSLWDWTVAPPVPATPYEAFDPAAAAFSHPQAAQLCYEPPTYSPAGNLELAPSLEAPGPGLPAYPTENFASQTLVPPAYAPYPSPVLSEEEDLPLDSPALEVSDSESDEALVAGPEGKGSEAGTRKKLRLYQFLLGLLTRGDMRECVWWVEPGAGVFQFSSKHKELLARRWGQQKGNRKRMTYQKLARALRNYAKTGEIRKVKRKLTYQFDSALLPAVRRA
# Chain of CRX (O43186 whole entry): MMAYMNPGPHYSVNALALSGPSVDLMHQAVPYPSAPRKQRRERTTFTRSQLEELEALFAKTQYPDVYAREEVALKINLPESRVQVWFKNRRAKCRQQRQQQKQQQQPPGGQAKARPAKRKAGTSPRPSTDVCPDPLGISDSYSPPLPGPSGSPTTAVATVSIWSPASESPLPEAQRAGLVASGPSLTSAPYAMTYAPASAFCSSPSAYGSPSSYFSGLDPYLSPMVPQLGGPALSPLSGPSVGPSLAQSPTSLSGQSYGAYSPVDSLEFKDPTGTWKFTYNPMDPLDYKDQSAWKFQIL
# Chain of ETV5 (P41161 whole entry): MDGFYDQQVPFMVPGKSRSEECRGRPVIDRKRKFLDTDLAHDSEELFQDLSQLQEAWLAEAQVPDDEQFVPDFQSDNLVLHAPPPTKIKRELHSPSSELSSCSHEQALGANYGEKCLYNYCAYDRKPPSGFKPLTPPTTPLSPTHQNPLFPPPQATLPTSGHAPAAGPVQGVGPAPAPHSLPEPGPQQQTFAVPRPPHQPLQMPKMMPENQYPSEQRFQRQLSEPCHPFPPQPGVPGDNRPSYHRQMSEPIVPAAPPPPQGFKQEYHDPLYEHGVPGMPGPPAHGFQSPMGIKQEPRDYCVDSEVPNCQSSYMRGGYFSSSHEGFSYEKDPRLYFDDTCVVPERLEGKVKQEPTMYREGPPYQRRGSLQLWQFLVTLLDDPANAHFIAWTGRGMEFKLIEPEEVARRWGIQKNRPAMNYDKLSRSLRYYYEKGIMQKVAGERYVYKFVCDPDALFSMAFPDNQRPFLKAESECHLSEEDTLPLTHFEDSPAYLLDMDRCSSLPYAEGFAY
# Chain of HSF1 (Q00613 whole entry): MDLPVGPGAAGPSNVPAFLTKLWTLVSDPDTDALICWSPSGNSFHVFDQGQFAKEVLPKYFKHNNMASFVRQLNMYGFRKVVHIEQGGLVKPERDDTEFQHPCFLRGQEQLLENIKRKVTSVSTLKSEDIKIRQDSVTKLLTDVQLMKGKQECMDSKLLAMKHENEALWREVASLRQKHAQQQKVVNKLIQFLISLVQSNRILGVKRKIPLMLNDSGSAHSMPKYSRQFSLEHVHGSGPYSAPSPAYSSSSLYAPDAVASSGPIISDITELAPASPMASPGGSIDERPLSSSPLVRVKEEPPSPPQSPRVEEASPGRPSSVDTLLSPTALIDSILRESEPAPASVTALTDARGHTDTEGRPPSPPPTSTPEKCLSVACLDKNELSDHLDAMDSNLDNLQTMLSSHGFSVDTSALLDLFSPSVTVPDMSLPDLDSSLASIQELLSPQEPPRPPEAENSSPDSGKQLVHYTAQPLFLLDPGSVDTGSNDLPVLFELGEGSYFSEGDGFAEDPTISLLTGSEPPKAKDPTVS
# Chain of ELF1 (P32519 whole entry): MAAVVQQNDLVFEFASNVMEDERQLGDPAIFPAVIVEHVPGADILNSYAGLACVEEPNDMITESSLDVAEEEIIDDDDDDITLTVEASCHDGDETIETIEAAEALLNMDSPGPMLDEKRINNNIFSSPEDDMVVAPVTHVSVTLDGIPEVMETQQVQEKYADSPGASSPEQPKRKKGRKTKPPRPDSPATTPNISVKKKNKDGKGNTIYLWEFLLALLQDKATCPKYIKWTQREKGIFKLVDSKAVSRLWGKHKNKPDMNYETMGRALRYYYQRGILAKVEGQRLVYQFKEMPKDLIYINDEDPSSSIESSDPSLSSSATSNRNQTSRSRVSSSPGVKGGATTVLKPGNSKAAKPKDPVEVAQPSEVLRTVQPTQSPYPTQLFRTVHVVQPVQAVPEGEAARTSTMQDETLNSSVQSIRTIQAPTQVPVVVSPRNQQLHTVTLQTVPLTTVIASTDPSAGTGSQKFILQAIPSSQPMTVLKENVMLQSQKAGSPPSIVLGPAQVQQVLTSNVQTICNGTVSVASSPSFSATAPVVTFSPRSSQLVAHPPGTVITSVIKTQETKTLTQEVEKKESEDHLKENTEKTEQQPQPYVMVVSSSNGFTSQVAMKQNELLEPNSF
sequence,measurement,setting,value
ATGATG,binding signal,[1],"1.39 fold enrichment (6-mer frequency, TF over GST control)"
same,binding signal,[2],"1.35 fold enrichment (6-mer frequency, TF over GST control)"
same,binding signal,[3],"1.33 fold enrichment (6-mer frequency, TF over GST control)"
same,binding signal,[4],"1.18 fold enrichment (6-mer frequency, TF over GST control)"
same,binding signal,[5],"1.36 fold enrichment (6-mer frequency, TF over GST control)"
same,binding signal,[6],"1.4 fold enrichment (6-mer frequency, TF over GST control)"
same,binding signal,[7],"1.24 fold enrichment (6-mer frequency, TF over GST control)"
same,binding signal,[8],"1.35 fold enrichment (6-mer frequency, TF over GST control)"
same,binding signal,[9],"1.53 fold enrichment (6-mer frequency, TF over GST control)"
same,binding signal,[10],"1.27 fold enrichment (6-mer frequency, TF over GST control)"
same,binding signal,[11],"1.33 fold enrichment (6-mer frequency, TF over GST control)"
same,binding signal,[12],"1.24 fold enrichment (6-mer frequency, TF over GST control)"
same,binding signal,[13],"1.35 fold enrichment (6-mer frequency, TF over GST control)"
same,binding signal,[14],"1.37 fold enrichment (6-mer frequency, TF over GST control)"
same,binding signal,[15],"1.38 fold enrichment (6-mer frequency, TF over GST control)"
same,binding signal,[16],"1.47 fold enrichment (6-mer frequency, TF over GST control)"
same,binding signal,[17],"1.38 fold enrichment (6-mer frequency, TF over GST control)"
same,binding signal,[18],"1.21 fold enrichment (6-mer frequency, TF over GST control)"
same,binding signal,[19],"1.24 fold enrichment (6-mer frequency, TF over GST control)"
